Results reported in PubChem BioAssay (NCATS).
Inconclusive results are not listed. Entries that show only a call come without a potency. Activity calls are given as the source filed them. Calls come from the whole dose curve; as a rule, active = well fitted inhibition curve with a large enough effect; inconclusive = small, poorly fitted or top-dose-only effect; inactive = no such curve, though single readings can be large or run the other way.

What was measured:
[1] = system: Zika virus NS2B-NS3 protease (unlinked complex); assay: Primary screen GU Rhodamine qHTS for Zika virus inhibitors: Unlinked NS2B-NS3 protease assay (AID 1347159); details: Recombinant ZIKV NS2B-NS3 protease, Rhodamine110 substrate fluorescence; series mostly up to 107 µM; note: nearly all actives have a fitted effect of over 60% in size
Procedure, shortened: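 Percent inhibition came from the 15-min rise in Rhodamine110 fluorescence (1.5 microM substrate, ~15% conversion), normalized to no-inhibitor and no-enzyme wells and Hill-fitted. Unlinked protease, 25 nM, pH 8.0 Tris buffer; compounds up to 114 microM, 15-min preincubation.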

[2] = system: Zika virus NS2B-NS3 protease (linked construct); assay: Primary screen NINDS Rhodamine qHTS for Zika virus inhibitors (AID 1347160); details: purified NS2B-NS3 protease, Rhodamine110 substrate fluorescence; series mostly up to 57.1 µM; note: nearly all actives have a fitted effect of over 55% in size
Procedure, shortened: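 Rhodamine110-peptide cleavage (1.5 µM substrate) by 25 nM linked NS2B-NS3 enzyme at pH 8.0 (Tris, Tween 20), after 15 min RT preincubation with compounds; 15-min fluorescence change normalized to controls and Hill-fitted.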
Potency is the fitted concentration of half-maximal effect.

COc1ncc2cc(C(=O)Nc3cc(C(=O)NCc4cccc(Cl)c4)ccc3Cl)c(=O)[nH]c2n1
Potency [1]: inactive | Potency [2]: inactive

Cn1c(=O)cc(N2CCCC(N)C2)n(Cc2cc(F)ccc2C#N)c1=O (stereo unspecified)
Potency [1]: inactive | Potency [2]: inactive

C=C1CCC[C@]2(C)CC[C@@H](C(=C)C(=O)O)[C@H](O)[C@@H]12
Potency [1]: inactive | Potency [2]: inactive

NC(=O)c1cnc(NCCc2ccc(O)c(Cl)c2)nc1NCc1ccccc1
Potency [1]: inactive | Potency [2]: inactive

O=C(/C=C/c1ccc(O)cc1)OC1[C@H](O)CC(O)(C(=O)O)C[C@H]1O (stereo partly specified)
Potency [1]: inactive | Potency [2]: inactive

CC1(C)C2CC(OC3OC(COC4OCC(O)(CO)C4O)C(O)C(O)C3O)C1(C)CC2O (stereo unspecified)
Potency [1]: inactive | Potency [2]: inactive

COC(=O)N[C@@H](C)CNc1nccc(-c2cn(C(C)C)nc2-c2cc(Cl)cc(NS(C)(=O)=O)c2F)n1
Potency [1]: inactive | Potency [2]: inactive

CCOCc1nc2c(N)nc3ccccc3c2n1CC(C)(C)O
Potency [1]: inactive | Potency [2]: inactive

C=CC(C)(C)c1[nH]c2cc3c(cc2c1CC1NC(=O)C2CCCN2C1=O)C=CC(C)(C)O3 (stereo unspecified)
Potency [1]: inactive | Potency [2]: inactive

C[C@@H]1O[C@@H](O[C@H]2[C@H](O)[C@@H](C(=O)O)O[C@@H](O[C@H]3CC[C@@]4(C)C(CC[C@]5(C)C4CC=C4C6CC(C)(C)CC[C@]6(C(=O)O)CC[C@]45C)C3(C)C)[C@@H]2O[C@@H]2OC[C@@H](O)[C@H](O)[C@H]2O)[C@H](O)[C@H](O)[C@H]1O (stereo partly specified)
Potency [1]: 8.91 µM (active) | Potency [2]: 3.1 µM (active)

C=C(C)C1CCC(C)C12CC(O)C1(C)OC1C2OC(=O)C(N)CCC(=O)O (stereo unspecified)
Potency [1]: inactive | Potency [2]: inactive

C[C@@H]1O[C@@H](O[C@@H]2[C@@H](O)[C@H](O[C@H]3CC[C@@]4(C)C(CC[C@]5(C)C4CC=C4[C@@H]6CC(C)(C)CC[C@]6(C(=O)O[C@@H]6O[C@H](CO)[C@@H](O)[C@H](O)[C@H]6O)CC[C@]45C)C3(C)C)O[C@H](C(=O)O)[C@H]2O)[C@H](O)[C@H](O)[C@H]1O (stereo partly specified)
Potency [1]: inactive | Potency [2]: inactive

CC(C)c1cc(C(=O)N2CC[C@H](NC(=O)C3CC3)C2)n[nH]1
Potency [1]: inactive | Potency [2]: inactive

CC(C)S(=O)(=O)NC[C@H](C)c1ccc(NC(=O)c2cc(F)cc(F)c2)cc1
Potency [1]: inactive | Potency [2]: inactive

Cc1cc(O)cc(O[C@@H]2O[C@H](CO)[C@@H](O)[C@H](O)[C@H]2O)c1
Potency [1]: inactive | Potency [2]: inactive

C[C@@H]1O[C@@H](O[C@H]2[C@@H]3C=CO[C@@H](O[C@@H]4O[C@H](CO)[C@@H](O)[C@H](O)[C@H]4O)[C@@H]3[C@@]3(CO)O[C@@H]23)[C@H](OC(=O)/C=C/c2ccc(O)c(O)c2)[C@H](O)[C@H]1O
Potency [1]: inactive | Potency [2]: inactive

CC(=O)N[C@H]1[C@H](O[C@H]2CC[C@@]3(C)C(CC[C@]4(C)C3CC=C3C5CC(C)(C)CC[C@]5(C(=O)O)[C@H](O)C[C@]34C)C2(C)C)O[C@H](CO[C@@H]2OC[C@H](O)[C@H](O)[C@H]2O[C@@H]2OC[C@@H](O)[C@H](O)[C@H]2O)[C@@H](O)[C@@H]1O (stereo partly specified)
Potency [1]: inactive | Potency [2]: inactive

C[C@@]12CC[C@@H]3[C@@](CC[C@H]4[C@@]3(C)CCC[C@@]4(C)C(=O)O)(CC1=O)C2
Potency [1]: inactive | Potency [2]: inactive

Cc1cc(Cl)ccc1COc1ccnn1-c1cc(C(=O)O)ccn1
Potency [1]: inactive | Potency [2]: inactive

O=C(c1ccc(/C=C/c2n[nH]c3ccccc23)cc1)N1CCNCC1
Potency [1]: inactive | Potency [2]: inactive

COc1cccc(Nc2ncnn3ccc(CN4CC[C@@H](N)[C@H](O)C4)c23)c1
Potency [1]: inactive | Potency [2]: inactive

CN(C)c1nc(NC2CCC(NCCc3ccc(Br)cc3OC(F)(F)F)CC2)nc2ccccc12 (stereo unspecified)
Potency [1]: inactive | Potency [2]: inactive

CC(=O)O[C@@H]1c2c(C)coc2C(=O)[C@@]23O[C@@H]2CC[C@H](C)[C@@]13C
Potency [1]: inactive | Potency [2]: inactive

C=C[C@H]1C(O[C@@H]2O[C@H](CO)[C@@H](O)[C@H](O)[C@H]2O)OC=C2C(=O)N3CCc4c([nH]c5ccccc45)C3CC21 (stereo partly specified)
Potency [1]: inactive | Potency [2]: inactive

CC(=O)C12OC(C)(C)OC1CC1C3CCC4=CC(=O)C=CC4(C)C3(F)C(O)CC12C (stereo unspecified)
Potency [1]: inactive | Potency [2]: inactive

C[C@H]1[C@H](O)O[C@@H]2O[C@@]3(C)CC[C@H]4[C@H](C)CC[C@@H]1[C@@]24OO3
Potency [1]: inactive | Potency [2]: inactive

CC(=O)OC1C(O)C2C(C)C3=CC(=O)OC3(O)CC2C2(C)CCCC(C)(CO)C12 (stereo unspecified)
Potency [1]: inactive | Potency [2]: inactive

C[C@@H]1O[C@@H](OC[C@H]2O[C@@H](Oc3cc(O)cc4c3C(=O)C(O)(Cc3ccc(O)cc3)O4)[C@H](O)[C@@H](O)[C@@H]2O)[C@H](O)[C@H](O)[C@H]1O (stereo partly specified)
Potency [1]: inactive | Potency [2]: inactive
